# Test results as given in PubChem BioAssay AID2241 (Broad Institute, 2010).
# Screen size: about 21,000 compounds; about 110 (0.52%) were called active.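 Rule for the calls: active = most replicate scores above 10, or exactly half above 10 with mean activity above 10; inconclusive = mean activity below 10 while half the replicates exceed 10; inactive = most replicate scores below 10.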 The entries come from a sample that favours actives as a whole.
# Experiment: caspase activation in A1-primed MEFs – cell-based, CaspaseGlo luminescence, A1 inhibitor project, primary screen (AID 2241);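 note: effector caspase 3 and 7 activity cleaving a DEVD luciferin substrate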
# Conditions: MEF A1-2A-BIM cells, caspase-Glo luminescence, 3 h; stronger effect = higher value; percent of clofoctol signal, DMSO as zero; concentration not given here
row,SMILES,caspase activation
1,O=C(NCSc1nc2ccccc2s1)c1ccco1,0.614% (inactive)
2,c1ccc(CSc2ccc(-c3ccncc3)nn2)cc1,0.0365% (inactive)
3,Clc1ccc(N2CCCCCCC2)nn1,0.981% (inactive)
4,C/C=C1\CC(C)(CC)C(C#N)(C#N)C(N)=C1C#N (stereo unspecified),-1.08% (inactive)
5,CC(C)[C@H](CO)Nc1nc(Nc2cc(N)cc(Cl)c2)c2ncn(C(C)C)c2n1,13.9% (active)
6,CN(C)c1ccc(/C=C(\C#N)S(=O)(=O)c2ccccc2)cc1C#N,0.997% (inactive)
7,CCOC(=O)c1cc(-c2ccnn2S(=O)(=O)c2ccc(C)cc2)on1,-0.165% (inactive)
8,Oc1c(Cl)cc(Cl)cc1C1Nc2cc(C(F)(F)F)ccc2-n2cccc21 (stereo unspecified),-0.566% (inactive)
9,C[C@H](CO)N1C[C@H](C)[C@H](CN(C)S(=O)(=O)c2cn(C)cn2)Oc2ccc(NS(=O)(=O)c3ccccc3)cc2C1=O,0.0901% (inactive)
10,CCOC(=O)c1cc(=O)c2ccc(OCc3ccccc3)cc2o1,-1.74% (inactive)
11,CC1=CCC(C(=O)O)(C(=O)NCc2ccccc2)C(c2ccc(Br)cc2)C1 (stereo unspecified),0.252% (inactive)
12,C=CCn1c(SCc2nnc(SCC(=O)c3ccc(Cl)cc3)o2)nnc1-c1ccccc1,0.865% (inactive)
13,CCCOc1ccc(Oc2nc(N(C)C)nc(N(C)C)n2)nn1,0.458% (inactive)
14,CC(=O)Oc1ccc2occ(C(=O)c3cc4ccccc4o3)c2c1,-5.48% (inactive)
15,Cc1ccccc1-n1c(-c2ccc(Br)cc2)n[nH]c1=S,-0.035% (inactive)
16,C[C@H]1CN([C@@H](C)CO)C(=O)c2cc(NC(=O)CCC(F)(F)F)ccc2O[C@H]1CN(C)Cc1ccc(C(=O)O)cc1,0.236% (inactive)
17,O=c1c2c3c(sc2[nH]c(=S)n1Cc1ccccc1)CCCCC3,-0.256% (inactive)
18,Cn1c(C(=O)NC2CCCC2)cc2oc3ccccc3c21,-1.2% (inactive)
19,COc1ccc(-c2cc(C(F)(F)F)nc(SCC(=O)N3CCCCCC3)n2)cc1OC,-1.22% (inactive)
20,CCC(=O)c1ccc(OC(=O)C2c3ccccc3Oc3ccccc32)cc1,-0.0959% (inactive)
21,C=CCn1c2ccccc2c2nnc(SCCCC(=O)c3ccc(F)cc3)nc21,-0.988% (inactive)
